Measured values taken from the supplement of paper PMC6555819.

How the values were obtained:
Assay in all cases: PBM binding z-score (relative to random genomic background probes); higher = stronger binding; sequences stand for … in GC…GCGATTGACAGCGTAGAATGAAGG
[1] = system: FXR:RXRa (NR concentration 270 nM, RXRa partner concentration 90 nM)
Summary of the method: (§1)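 Ligand-free nuclear receptor dimers were applied to custom Agilent 4×180K protein-binding microarrays whose double-stranded probes carried direct-repeat seeds, single-nucleotide variants, half-site ablations and random human genomic background sequences in 34-nt variable regions. Incubation lasted 1 h. Binding z-scores were computed against the random background probes from regression-normalized fluorescence.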

[2] = system: LXRa:RXRa (NR concentration 270 nM, RXRa partner concentration 90 nM)
Summary of the method: as §1

[3] = system: LXRa homodimer (NR concentration 270 nM)
Summary of the method: as §1

[4] = system: LXRb:RXRa (NR concentration 270 nM, RXRa partner concentration 90 nM)
Summary of the method: as §1

[5] = system: LXRb homodimer (NR concentration 270 nM)
Summary of the method: as §1

[6] = system: PPARa:RXRa (NR concentration 270 nM, RXRa partner concentration 90 nM)
Summary of the method: as §1

[7] = system: PPARg:RXRa (NR concentration 180 nM, RXRa partner concentration 90 nM)
Summary of the method: as §1

[8] = system: PPARg:RXRa 270nM:90nM, anti-RXR (NR concentration 270 nM, RXRa partner concentration 90 nM)
Summary of the method: as §1

[9] = system: PPARg:RXRa 30nM:10nM, anti-RXR (NR concentration 30 nM, RXRa partner concentration 10 nM)
Summary of the method: as §1

[10] = system: PPARg:RXRa 90nM:30nM, anti-RXR (NR concentration 90 nM, RXRa partner concentration 30 nM)
Summary of the method: as §1

Sequence	PBM binding z-score [1]	PBM binding z-score [2]	PBM binding z-score [3]	PBM binding z-score [4]	PBM binding z-score [5]	PBM binding z-score [6]	PBM binding z-score [7]	PBM binding z-score [8]	PBM binding z-score [9]	PBM binding z-score [10]
ATATTTAGGTTAGGGTCATTCAGAAAGTAGGGAA	4.69	4.1	1.88	4.8	3.1	5.27	6.6	5.63	3.17	5.27
CGAACAAGGTCAAAGGACAGTGAAAGGCGACGTA	7.69	5.16	0.368	4.24	0.892	6.01	7.72	6.93	4.75	6.72
ATATGTAGGTTAGGGTCATTCAGAAAGTAGGGAA	5.09	4.43	1.52	4.66	1.62	5.61	7.97	6.68	4.41	6.43
TGGCCTAGGTCATGCGGGCCAGTATAGTGTCGGC	3.58	2.57	-0.464	1.2	-1.55	3.28	1.7	2.2	0.139	0.89
TCTGCTAGGTCAGTTGGGCAGCTAACGAGCTGCC	0.934	0.385	-0.629	0.223	0.28	1.12	0.0296	1.52	0.946	1.17
TAGCCTAGGTCAGATCGGGGCAGTATACGCTATA	3.05	1.42	-0.378	1.22	0.212	1.93	0.989	1.43	0.0966	0.842
CCTTACGGGTCCCTGACAGGTTATAGCATTTGGA	-0.274	-0.086	0.128	-0.0575	-0.647	0.0699	0.112	-0.345	-0.32	-0.402
AAATGTAGGTTAGGGTCATTCAGAAAGTAGGGAA	5.35	4.2	1.68	4.67	1.5	5.81	8.25	6.63	5.16	6.92
CGAACTAGGACAAAGGACAGTGAAAGGCGACGTA	-0.156	-0.553	-0.411	-0.765	-0.967	2.45	5.34	5.78	3.93	5.64
AGTCAAAGTTCATCTAGGTAACGAAAGATATGCT	6.43	5.78	4.68	3.86	1.83	5.26	7.04	6.66	3.55	5.72
CATACAGGGACAGCTAGGCCAGAGTAGGGACGGC	-0.116	-0.651	-0.464	-0.85	-0.351	-0.533	0.544	-0.673	-0.277	-0.633
CGAACTAGGTCAAACGACAGTGAAAGGCGACGTA	4.81	2.87	0.0143	2.12	0.102	5.14	8.27	6.9	5.2	7.3
TTACCAAGGTGAAAGGTCGTTGAAGCACGCCTTG	4.16	3.41	0.16	2.97	-0.616	5.82	9.24	8.52	7.08	9.79
GCTGCTAGGTCAGGTTGGTCTGCTAACGGGTACG	1.17	0.795	-0.237	0.627	-0.557	1.4	0.225	0.854	-0.545	0.295
CGGACTAGGTCAAAGGACAGTGAAAGGCGACGTA	3.87	2.49	-0.041	1.67	-0.542	4.93	10.2	8.4	8.49	9.55
ATATGTCGGTTAGGGTCATTCAGAAAGTAGGGAA	4.73	3.97	1.11	4.09	2.21	4.78	3.57	3.71	1.57	3.07
TCTTATAGATCAATAGAGGTTAAGAAAGTGCGCT	1.14	4.21	0.848	2	0.0677	1.92	0.685	2.02	3.21	2.51
CGAACTAGGTCACCAGGACAGGGAAGAGGTTGGA	4.04	2.49	-0.0204	1.64	-0.262	5.11	8.73	6.89	4.68	6.72
CCTTACGGGTCACTGACAGGTCATAGCATTTGGA	5.83	5.72	2.3	4.51	-0.00143	5.36	4.81	5.35	2.02	4.03
ATATGTAGGATATCGGGTCATTCAGTTTGCGCAT	1.64	1.98	0.589	2.02	0.577	3.05	2.36	2.9	1.16	2.09
CGAACTAGGTCAGCAGGACAGTGAAGAGGTTGGA	1.24	0.718	-0.103	0.384	-0.892	3.76	5.96	5.16	2.12	4.13
CGAACTAGGTCAAAGGACAGTGAGAGGCGACGTA	4.2	2.38	-0.449	1.41	-0.441	5.65	10.3	8.86	8	9.29
CCTACTGGGCGACGAAAGGTCATTGATTCAGTGA	3.21	3.92	4.32	3.94	-0.175	4.31	2.37	3.74	1.35	2.73
